Drawing on PubChem BioAssay (Tox21), this text covers Potency for 40 compounds.

Structures are written as SMILES. Inconclusive results are not listed. Where a call stands in place of a potency, no number is given. Activity calls are given as the source filed them. Calls follow the shape of the full dose curve.

The test is described as follows: qHTS assay to identify small molecule agonists of H2AX - cell viability counter screen (AID 1224847). Also: top concentration of the series differs between compounds; nearly all actives have a fitted effect of over 30% in size. As to conditions: CHO-K1 viability, CellTiter-Glo luminescence, 3 h; series mostly up to 154 µM. The text has this:
National Center for Advancing Translational Sciences [NCATS]
NIH Chemical Genomics Center [NCGC]
U.S. Environmental Protection Agency [EPA]
National Institutes of Environmental Health Sciences [NIEHS]
National Toxicology Program [NTP]
U.S. Food and Drug Administration [FDA]
HTRF phospho-H2AX (Ser139) assay (Cisbio Bioassays, US) enables the quantitative detection of the histone variant H2AX when phosphorylated on serine 139. When double-stranded DNA breaks, either by ionizing radiation or endogenous physiological processes, H2AX becomes phosphorylated at Ser139. This phospho-Ser139 serves as a sensitive biomarker for the detection of such breaks, localizing the site of DNA repair. So, HTRF phospho-H2AX Ser139 is a pertinent assay to study genome stability, the cell cycle, DNA repair, and it serves as a biomarker for cancer, and to understand aging. Wild type CHO-K1 cells were used to identify the inducers of Phospho-H2AX Ser 139 from the Tox21 compound collections. Also cytotoxicity of the Tox21 10K compound library against the CHO-K1 cell line was tested by measuring the cell viability using CellTiter-Glo assay (Promega, Madison, WI).
Tox21 Assay Protocol Summary:
The CHO-K1 cells suspended in culture medium containing 10% FBS were dispensed at 1000 cells/ 3 ul/well in 1536-well white wall/solid bottom plates (Greiner Bio-One North America, NC) using a Multidrop Combi (Thermo Fisher Scientific Inc., Waltham, MA). After the assay plates were incubated at 37C overnight, 23 nl of compounds at 15 concentrations (from 5-48 columns) or positive control (from 1 to 4 columns) were transferred to the assay plates using a Pintool station (Wako, San Diego, CA) into each well resulting in a final DMSO concentration of 0.76%. After 3hr incubation at 37C, 3 uL/well CellTiter-Glo luminescent cell viability reagent (Promega Corporation, Madison, WI) was added using a Flying Reagent Dispenser (FRD) (Aurora Discovery, CA). After incubation at room temperature for 30 min, the luminescence intensity was read using a ViewLux plate reader (PerkinElmer, Waltham, MA).
On the technique in general: In qHTS, concentration-response curves come from the screen itself.
`COC(=O)c1ccc(OC)cc1`: the Potency entry is “inactive”. The result for `NC/C=C/C(=O)O` reads “inactive”; that for `C=CC(C)(O)CC/C=C(\C)CCC=C(C)C` (stereo not given), “inactive”; that for `CCCCC(=O)O[C@]1(C(=O)CO)[C@H](C)C[C@H]2[C@@H]3CCC4=CC(=O)C=C[C@]4(C)[C@@]3(F)[C@@H](O)C[C@@]21C`, “inactive”. Next, `C/C(=N\O)[C@@H](C)NCC(C)(C)CN[C@H](C)/C(C)=N/O`: “inactive”. Next, `CCc1nnc(NS(=O)(=O)c2ccc(N)cc2)s1`: “inactive”; `CCN(CC)CCNC(=O)COc1ccc(Cl)cc1`: “inactive”; `CCOC(=O)C(Br)c1ccccc1` (stereo not given): “inactive”.

With `CCCCCCCOC(=O)CCC`, the Potency entry was “inactive”. Take `CC(=O)OC1C2(C)CCC(C2)C1(C)C` (stereo not given): the Potency result is “inactive”. Next, `C=CCCCCCCCCO`: “inactive”; `COC(C)CCO` (stereo not given): “inactive”; `CCN(CC)C(=O)N(CC)CC`: “inactive”. In the case of `ICCc1ccccc1`, the Potency entry was “inactive”. Next, `CN1[C@@H]2CC[C@H]1CC(OC(=O)c1c[nH]c3ccccc13)C2` (stereo not given in full): “inactive”.

As for `O=c1[nH]cnc2c1ncn2[C@@H]1O[C@H](CO)[C@@H](O)[C@H]1O`, the Potency entry was “inactive”.

For `CC(C)OC(C)C`, the Potency result is “inactive”. `O=Cc1ccc(O)c(O)c1O`: the Potency result was “inactive”. The result for `CCCCCCn1c(=O)c2c(ncn2C)n(C)c1=O` reads “inactive”. Next, `CC(C)Nc1nc(N)nc(Cl)n1`: “inactive”.

As for `CCOC(=O)CS`, the Potency result was “inactive”.

As to `CN(CC1(C)CCCO1)S(=O)(=O)c1ccc(Cl)c(S(N)(=O)=O)c1` (stereo not given), the Potency entry is “inactive”. Next, `NCCCN1CCN(CCCN)CC1`: “inactive”. As to `Nc1ccc2ccccc2c1S(=O)(=O)O`, the Potency result is “inactive”. Next, `CO[C@@]1(NC(=O)CSCC#N)C(=O)N2C(C(=O)O)=C(CSc3nnnn3C)CS[C@@H]21`: “inactive”; `Nc1cccc(S(=O)(=O)O)c1`: “inactive”; `CCCCc1ccc2nc(NC(=O)OC)[nH]c2c1`: “inactive”. Next, `CC(=O)OC(C)OC(C)=O`: “inactive”; `COC(=O)C(C)O` (stereo not given): “inactive”.

For the compound `CCCN(CCC)C(=O)C(CCC(=O)O)NC(=O)c1ccccc1` (stereo not given), the Potency result was “inactive”. The result for `Oc1ccccc1F` reads “inactive”. The result for `CN1CCN(C2=Nc3ccccc3Oc3ccc(Cl)cc32)CC1` reads “inactive”; that for `CC1(C)S[C@@H]2[C@H](NC(=O)C(C(=O)O)c3ccccc3)C(=O)N2[C@H]1C(=O)O` (stereo not given in full), “inactive”; that for `COc1ccccc1N1CCN(CCCNc2cc(=O)n(C)c(=O)n2C)CC1`, “inactive”. Next, `Cc1nc(-c2ccccn2)ncc1C(=O)Nn1cc(C)c2cc(F)ccc21`: “inactive”. In the case of `CC1(O)CSC(C)(O)CS1` (stereo not given), the Potency result was “inactive”.

In the case of `COc1cc(C)ccc1C(C)C`, the Potency result is “inactive”. The result for `CC1(C)C(=O)N(Cl)C(=O)N1Br` reads “inactive”; that for `CC(Oc1c(Cl)cccc1Cl)C1=NCCN1` (stereo not given), “inactive”; that for `Cc1ccsc1C(=CCCN1CCC[C@@H](C(=O)O)C1)c1sccc1C`, “inactive”.
